Here are results for 21 compounds from PubChem BioAssay (NCI).

This is part of a sample that, as a whole, favours compounds with a hit. Of some 79,000 tested, about 15% had one in any assay. Unmarked numbers belong to inactive results. Active and inactive are the calls of the source. Rule as the data show it: active = growth inhibition above about 70%; inactive = the rest.

Assay [1] can be described thus: NCI Yeast Anticancer Drug Screen. Data for the rad50 strain (AID 155).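 Also: 0% = growth of vehicle-only cultures of the same strain.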 The settings on record: S. cerevisiae rad50 strain growth inhibition; at 50.0 µM; stronger effect = higher value. The method, boiled down:
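Compounds were tested on a yeast strain with an engineered DNA damage repair alteration; the reported value is growth inhibition normalised to vehicle treatment.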

Assay [2] can be described thus: NCI Yeast Anticancer Drug Screen. Data for the mec2-1 strain (AID 157). Conditions: S. cerevisiae mec2-1 strain, at 50.0 µM, stronger effect = higher value. The essentials: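 Mutant yeast (mec2-1) grown with compound; growth inhibition relative to vehicle control reported.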
The nature of assay [3]: NCI Yeast Anticancer Drug Screen. Data for the sgs1 mgt1 strain (AID 161).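 Also: 0% = growth of cultures given vehicle only.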 Conditions: S. cerevisiae sgs1 mgt1 strain, at 50.0 µM, stronger effect = higher value. The method, boiled down: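 Percent growth inhibition was derived by comparing compound-exposed mutant yeast with vehicle-exposed cultures. The strain carries alterations in DNA damage repair.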
Assay [4] in a line: NCI Yeast Anticancer Drug Screen. Data for the cln2 rad14 strain (AID 165).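 Also: 0% = growth equal to vehicle treated cultures.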 Conditions: S. cerevisiae cln2 rad14 strain, at 50.0 µM, stronger effect = higher value. The essentials: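 Readout is yeast growth inhibition versus vehicle-treated controls, using a strain with cln2 and rad14 alterations exposed to compound.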
Assay [5] can be described thus: NCI Yeast Anticancer Drug Screen. Data for the bub3 strain (AID 167). Conditions: S. cerevisiae bub3 mutant strain, at 50.0 µM, stronger effect = higher value. The essentials: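 Growth of a checkpoint-deficient yeast mutant is measured after compound exposure. Values represent inhibition relative to vehicle.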
Assay [6] in a line: NCI Yeast Anticancer Drug Screen. Data for the mlh1 rad18 strain (AID 175). Conditions: S. cerevisiae mlh1 rad18 strain growth inhibition; at 50.0 µM; stronger effect = higher value. The essentials: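 Genetically defined yeast (DNA repair-deficient) exposed to compounds; growth inhibition determined relative to vehicle.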

As to `O=C1NC(N2CCCC(CO)C2)=N/C1=C\c1ccccc1` (stereo unspecified), the growth inhibition is -15.6% in assay [1]; -2.85% in assay [2]; 10% in assay [3]; 7.6% in assay [4]; 7.15% in assay [5]; -33.7% in assay [6].
For the compound `O=[N+]([O-])c1ccc(S(=O)(=O)N(CCCBr)c2ccccc2)cc1`, the growth inhibition in assay [1] is 48.4%; in assay [2], 42.6%; in assay [3] it was 72.7% (active); in assay [4], 24.6%; in assay [5], 44.5%; in assay [6], 74.3% (active).
Take `CCOC(=O)NC(=Cc1ccccn1)c1ccc(Cl)cc1` (mixture of isomers): the growth inhibition was 7.7% in assay [1]; -3.1% in assay [2]; -8.35% in assay [3]; -0.7% in assay [4]; 4.25% in assay [5]; 28.6% in assay [6].
On to `CCOC(=O)[C@H]1Nc2ccc(Cl)cc2[C@H]2OCC[C@@H]12`, for which the growth inhibition in assay [1] is 5.5%; in assay [2], -10.9%; in assay [3] it was -2.4%; in assay [4], 23.8%; in assay [5], 3.15%; in assay [6], -0.7%.
`CCO/N=C(/CNC(=O)Oc1ccccc1)c1ccccc1`: the growth inhibition in assay [1] was 3.15%; in assay [2] it was 0.75%; in assay [3], -4.05%; in assay [4] it was 28%; in assay [5] it was 37.4%; in assay [6], 9.45%.
In the case of `CC1=CC2C3C(=O)NC(=O)C3C1C1C3C(=O)NC(=O)C3C21` (stereo unspecified), the growth inhibition is -25% in assay [1]; -3.9% in assay [2]; 1.2% in assay [3]; -18.6% in assay [4]; 2.45% in assay [5]; 16.4% in assay [6].
`CC1CCc2ccccc2N1C(=O)c1cccc([N+](=O)[O-])c1C(=O)O` (stereo unspecified): the growth inhibition in assay [1] is -6.1%; in assay [2] it was 2.7%; in assay [3] it was 27.4%; in assay [4] it was -11.6%; in assay [5], 21.7%; in assay [6], 5.5%.
In the case of `Clc1ccc(Cl)c2c(Br)cncc12`, the growth inhibition in assay [1] was 37.4%; in assay [2] it was 10.8%; in assay [3], 12.9%; in assay [4], 7.05%; in assay [5] it was 17.5%; in assay [6], 22.1%.
With `CC(=O)OCCCC1CO1` (stereo unspecified), the growth inhibition in assay [1] was 14.9%; in assay [2], -13.7%; in assay [3], -1.4%; in assay [4] it was 3.15%; in assay [5], -14.2%; in assay [6] it was 10.6%.
For the compound `COc1cc(CN2CCN(CCO)CC2)c(O)c(CN2CCN(CCO)CC2)c1`, the growth inhibition is -2% in assay [1]; 1.55% in assay [2]; -23.4% in assay [3]; -6.9% in assay [4]; -5.45% in assay [5]; 6.9% in assay [6].
With `NC(=O)c1c[nH]c(=O)cc1O`, the growth inhibition in assay [1] is -5.35%; in assay [2], -13.6%; in assay [3], 50.2%; in assay [4], 18.8%; in assay [5] it was 7.3%; in assay [6], 0%.
Regarding `CC(=O)Nc1ccc(OCCCc2ccccc2)c([N+](=O)[O-])c1`, the growth inhibition was -7.2% in assay [1]; 43.6% in assay [2]; 23.5% in assay [3]; -20.7% in assay [4]; 20.4% in assay [5]; -2.65% in assay [6].
For `Nc1ccc(-c2ccc(N=C(/C=N/O)NO)cc2)cc1`, the growth inhibition was -7.05% in assay [1]; -4.25% in assay [2]; 2.4% in assay [3]; -46% in assay [4]; 12.2% in assay [5]; -2.15% in assay [6].
Take `CCOC(=O)c1c[nH]c2cc(Cl)ccc2c1=O`: the growth inhibition in assay [1] is 3.85%; in assay [2], 30.5%; in assay [3] it was 9.65%; in assay [4] it was 7.9%; in assay [5], 15.3%; in assay [6] it was -12.9%.
As to `COc1ccn(C2OCCC(OC(C)=O)C2O)c(=O)n1` (stereo unspecified), the growth inhibition in assay [1] was -19.8%; in assay [2] it was -24.1%; in assay [3], 6.25%; in assay [4], -22.9%; in assay [5], 0.4%; in assay [6] it was 11.7%.
With `O=C(Oc1ccc[nH]c1=O)C1CC1`, the growth inhibition in assay [1] was 17.9%; in assay [2], 7.45%; in assay [3], 67.2%; in assay [4], 14%; in assay [5] it was 22.2%; in assay [6], 38%.
For `O=C(O)C(NCCCNC(C(=O)O)c1ccccc1)c1ccccc1` (stereo unspecified), the growth inhibition in assay [1] was 22.4%; in assay [2], 14.2%; in assay [3], 22.6%; in assay [4], 37.6%; in assay [5] it was 21.7%; in assay [6], 19.1%.
With `CNC(=O)/C=C/C1=CN2C(=O)c3ccc(C)c(O)c3NC(OC)C2C1` (stereo unspecified), the growth inhibition in assay [1] is 91.5% (active); in assay [2] it was 93.7% (active); in assay [3], 93% (active); in assay [4], 92.6% (active); in assay [5], 92.3% (active); in assay [6], 89.2% (active).
Regarding `CC(Oc1ccc(Br)cc1Br)C(=O)O` (stereo unspecified), the growth inhibition in assay [1] was 4.1%; in assay [2] it was -16.2%; in assay [3], 1.2%; in assay [4], 23.2%; in assay [5], -14.5%; in assay [6], 19.1%.
For the compound `CCOC(=O)c1c(C)csc1NC(=O)CSCC(=O)OC`, the growth inhibition in assay [1] was 10.2%; in assay [2], -4%; in assay [3], 30.5%; in assay [4] it was 19.9%; in assay [5] it was 41%; in assay [6], 31.6%.
On to `c1ccc2c(c1)ccc1c3c(oc12)CCCC3`, for which the growth inhibition in assay [1] is -10.5%; in assay [2], -6.45%; in assay [3], -15.7%; in assay [4] it was -36.4%; in assay [5], 0.25%; in assay [6], -5.9%.
